# Counter-ions that a name gives are not always drawn.
# System: primary human airway basal cells (HBEC, luciferase-transduced)
# Experiment: proliferation (luciferase bioluminescence) Z score relative to plate mean; higher = more proliferation / more cells, active = 1.96 or more
# Settings: donor: 1; 0.5 µM; library: ENZO Libraries; 4 days
# Experimental: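 Primary human bronchial epithelial (airway basal) cells from two donors, lentivirally transduced with pHIV-Luc-ZsGreen, were seeded at 2000 cells/well in 384-well plates in FAD medium with ENZO or Prestwick library compounds and cultured for 4 days. Luciferin was then added and bioluminescence was read as a measure of cell number. Relative light units were converted to Z scores against the plate, and the mean of triplicate wells is reported.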
row,SMILES,proliferation
1,C[S+]([O-])c1ccc(-c2nc(-c3ccc(F)cc3)c(-c3ccncc3)[nH]2)cc1 (centres undefined),0.838 (inactive)
2,CC[C@H](C)[C@H](N)C(=O)N1CCSC1 [P32/98 hemifumarate salt],-0.342 (inactive)
3,O=C(O)c1ccnc(C(=O)O)c1 [24-Pyridinedicarboxylic Acid],0.171 (inactive)
4,O=C1Nc2ccc([N+](=O)[O-])cc2C1=O [5-Nitroisatin],0.112 (inactive)
5,CCCC(CCC)C(=O)NO [Valproic acid hydroxamate],-0.292 (inactive)
6,Cc1cc2ncc(-c3ccccc3)nc2cc1C,5.22 (active)
7,CC(C)C[C@H](NC(=O)[C@@H](O)[C@H](N)Cc1ccccc1)C(=O)O,-0.66 (inactive)
8,O=Nc1c(-c2c(O)[nH]c3ccccc23)[nH]c2ccccc12 [Indirubin-3'-monooxime],-0.0926 (inactive)
9,CC(C)C[C@H](NC(=O)N[C@H](C(=O)N[C@@H](CCC(N)=O)C(=O)N[C@@H](C)C=O)[C@@H]1CCNC(=N)N1)C(=O)O [Elastatinal],-0.455 (inactive)
10,COc1cc(/C=C(\C#N)C(N)=O)cc(CSc2nc3ccccc3s2)c1O,-0.428 (inactive)
11,O=c1cc(N2CCOCC2)oc2c(-c3ccccc3)cccc12,-0.437 (inactive)
12,O=C[C@@H]1CCCN1C(=O)[C@@H]1CCCN1C(=O)OCc1ccccc1 [Z-Prolyl-prolinal],-0.531 (inactive)
13,CCN1C(=O)C=CC1=O [N-Ethylmaleimide],0.0934 (inactive)
14,CC(C(=O)Nc1cccc(/N=C/c2c(O)ccc3ccccc23)c1)c1ccccc1 (centres undefined) [Salermide],-0.719 (inactive)
15,Nc1c(O)cc(O)cc1C=Cc1ccc(O)cc1 [Aminoresveratrol sulfate],0.00314 (inactive)
16,C[C@H](NC(=O)[C@@H]1CCCN1C(=O)[C@@H]1CCCN1C(=O)[C@@H](O)[C@H](N)Cc1ccccc1)C(N)=O [Apstatin],-0.513 (inactive)
17,NCCCC[C@H](N[C@@H](CCc1ccccc1)C(=O)O)C(=O)N1CCC[C@H]1C(=O)O [Lisinopril],-0.405 (inactive)
18,COc1cc2ncc(-c3ccccc3)nc2cc1OC,2.2 (active)
19,CC(C)C[C@H](NC(=O)[C@H]1O[C@@H]1C(=O)O)C(=O)NCCCCN=C(N)N,-0.0103 (inactive)
20,COCc1cc(O)c(O)c(O)c1-c1c(COC)cc(O)c(O)c1O,-0.578 (inactive)
21,O=C(c1ccc(Cl)cc1Cl)n1nnc2ccccc21,-0.0821 (inactive)
22,Oc1ccc(/C=C/c2cc(O)cc(O)c2)cc1 [Resveratrol],1.08 (inactive)

# Same assay, conditions: donor: 1; 5 µM; library: ENZO Libraries; 4 days
row,SMILES,proliferation
1,C[S+]([O-])c1ccc(-c2nc(-c3ccc(F)cc3)c(-c3ccncc3)[nH]2)cc1 (centres undefined),0.0347 (inactive)
2,CC[C@H](C)[C@H](N)C(=O)N1CCSC1 [P32/98 hemifumarate salt],-0.616 (inactive)
3,O=C(O)c1ccnc(C(=O)O)c1 [24-Pyridinedicarboxylic Acid],-0.194 (inactive)
4,O=C1Nc2ccc([N+](=O)[O-])cc2C1=O [5-Nitroisatin],-0.27 (inactive)
5,CCCC(CCC)C(=O)NO [Valproic acid hydroxamate],-0.132 (inactive)
6,Cc1cc2ncc(-c3ccccc3)nc2cc1C,2.1 (active)
7,CC(C)C[C@H](NC(=O)[C@@H](O)[C@H](N)Cc1ccccc1)C(=O)O,-0.519 (inactive)
8,O=Nc1c(-c2c(O)[nH]c3ccccc23)[nH]c2ccccc12 [Indirubin-3'-monooxime],2.48 (active)
9,CC(C)C[C@H](NC(=O)N[C@H](C(=O)N[C@@H](CCC(N)=O)C(=O)N[C@@H](C)C=O)[C@@H]1CCNC(=N)N1)C(=O)O [Elastatinal],-0.0211 (inactive)
10,COc1cc(/C=C(\C#N)C(N)=O)cc(CSc2nc3ccccc3s2)c1O,-0.258 (inactive)
11,O=c1cc(N2CCOCC2)oc2c(-c3ccccc3)cccc12,-0.857 (inactive)
12,O=C[C@@H]1CCCN1C(=O)[C@@H]1CCCN1C(=O)OCc1ccccc1 [Z-Prolyl-prolinal],-0.515 (inactive)
13,CCN1C(=O)C=CC1=O [N-Ethylmaleimide],-0.247 (inactive)
14,CC(C(=O)Nc1cccc(/N=C/c2c(O)ccc3ccccc23)c1)c1ccccc1 (centres undefined) [Salermide],-0.645 (inactive)
15,Nc1c(O)cc(O)cc1C=Cc1ccc(O)cc1 [Aminoresveratrol sulfate],1.56 (inactive)
16,C[C@H](NC(=O)[C@@H]1CCCN1C(=O)[C@@H]1CCCN1C(=O)[C@@H](O)[C@H](N)Cc1ccccc1)C(N)=O [Apstatin],-0.193 (inactive)
17,NCCCC[C@H](N[C@@H](CCc1ccccc1)C(=O)O)C(=O)N1CCC[C@H]1C(=O)O [Lisinopril],0.0284 (inactive)
18,COc1cc2ncc(-c3ccccc3)nc2cc1OC,2.78 (active)
19,CC(C)C[C@H](NC(=O)[C@H]1O[C@@H]1C(=O)O)C(=O)NCCCCN=C(N)N,-0.0032 (inactive)
20,COCc1cc(O)c(O)c(O)c1-c1c(COC)cc(O)c(O)c1O,-0.416 (inactive)
21,O=C(c1ccc(Cl)cc1Cl)n1nnc2ccccc21,0.316 (inactive)
22,Oc1ccc(/C=C/c2cc(O)cc(O)c2)cc1 [Resveratrol],3.39 (active)

# — the supplement of paper PMC12045047
